Screening data: PubChem, NMMLSC
ABCB6 inh 2 = blocks the human ABCB6 transporter | hit rate 0.19% among 360,000 | Q9NP58 | K562-ABCB6 porphyrin accumulation, flow cytometry, 1 h; stronger effect = lower value | fluorescence ratio to DMSO, % at 10 µM;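 active = fluorescence ratio to DMSO below 75%, the collection mean minus 3 SD; inconclusive = too few cells collected in the well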;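 also: signal is porphyrin accumulated inside mitochondria; 100% equals median channel fluorescence of DMSO control wells; lower ratio means ABCB6 inhibition with less porphyrin fluorescence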
Exocytosis inh = lytic granule exocytosis inhibition. TALL-104 LAMP-1 surface exposure, flow cytometry; cells stimulated with thapsigargin and PMA. inhibition, % at 10 µM. hit rate 0.66% among 360,000;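 active = inhibition above about 55%, limit read from the data; inconclusive = no clear call, values can overlap the other calls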
Myeloid diff 2 = compounds promoting myeloid differentiation. calls only at 10 µM. hit rate 1% among 360,000. ER-HoxA9 myeloid progenitors, lysozyme-GFP differentiation, flow cytometry;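 active = normalized GFP-positive differentiation at or above the plate's own cutoff, the solvent-only control mean plus 3 SD; inconclusive = no clear call, values can overlap the other calls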;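 also: cells exposed to compound for four days before flow analysis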
Numbers without * were called inactive; i = inactive; ? = inconclusive; . = no result shown; + = active, no number. The list is not random: actives were taken first. Their share in the collection is about 1.8%.

SMILES	ABCB6 inh 2	Exocytosis inh	Myeloid diff 2
C=CCn1c2ccccc2c2nnc(SCCN3CCCCC3)nc21	100	18	i
Cc1ccc(-c2nc(NC(=O)CSc3nnc4scc(-c5ccccc5)n34)ns2)cc1	101	10	+
Clc1ccc2c(N/N=C/c3cccc(Br)c3)ccnc2c1	95	74*	i
O=C(CN1CCOCC1)Nc1cccc(Br)c1	100	2	i
CCOC(=O)c1c(C)c(C(=O)NCc2ccco2)c(C)n1C	93	2	i
C=CCN1C(=O)/C(=C\C=C2\N(C)c3ccccc3C2(C)C)SC1=S	i	0	+
CC(Oc1cccc(F)c1)c1ccnc2nc(/N=C/N(C)C)nn12 (centres undefined)	100	-6	i
O=C(N/N=C/c1ccncc1)c1cc2ccccc2cc1O	104	29	i
CC(=O)NC(CCc1ccc(Cl)c(Cl)c1)c1cccc(O)c(=O)c1 (centres undefined)	96	4	.
O=C(NCC(c1ccco1)N1CCCCC1)c1cccnc1 (centres undefined)	102	-2	i
COc1cc(/C=C2\SC(=S)N(CCC(=O)Nc3cccc(O)c3)C2=O)cc(OC)c1OC	96	85*	i
CO/C=C\C=C/c1nnn(-c2ccc(Cl)cc2)n1	101	14	i
O=C(Nc1nnc(Cc2c[nH]c3ccccc23)s1)c1ccc(Cl)cc1Cl	106	13	+
CCCCNC(=O)CS(=O)Cc1nc(-c2cccc(C)c2)oc1C (centres undefined)	87	-10	i
CC(=O)Nc1cccc(-c2ccnc3c2CC(C)(C(=O)NCc2ccc(F)c(F)c2)O3)c1 (centres undefined)	110	19	+
Cc1noc(C)c1C(=O)NC1=NCCS1	100	36	i
Cc1nn(C)c(C)c1S(=O)(=O)N(CC(=O)N1CCc2ccccc21)c1ccc(C(C)C)cc1	79	2	+
CC(C)[C@@H]1Cc2[nH][nH]c(=O)c2[C@H](C(C)C)O1	96	-2	i
O=C(NCC1CCCO1)c1ccccc1S(=O)(=O)c1ccc([N+](=O)[O-])cc1 (centres undefined)	145	0	+
C[C@H]1COC(=O)[C@@H](CC(=O)OC(C)(C)C)C/C=C\C[C@@H](CC(=O)N(CCO)Cc2ccccc2)C(=O)N1	98	-8	i
O=C(CCC(=O)c1cccs1)NC(c1ccccc1)c1ccccc1	91	-3	i
COCc1c(C(=O)NCc2ccccc2CN2CCCC2)oc2ccccc12	100	-5	i
CCOC(=O)C(Cc1cc(C(C)=O)ccc1OCC)C(=O)OCC	92	-1	i
O=c1[nH]c(=O)n([C@H]2C[C@H](O)[C@@H](CO)O2)cc1I	90	-1	i
CCc1nnc(NC(=O)CCC(=O)N2CCC(Cc3ccccc3)CC2)s1	111	0	i
SMILES	ABCB6 inh 2	Exocytosis inh	Myeloid diff 2
Cc1ccccc1CS(=O)(=O)Cc1ccc(C(=O)NC2CCCCC2)o1	100	1	i
COc1ccc(OC)c(-c2cc(C(=O)Nc3c(C)nn(Cc4ccccc4C)c3C)no2)c1	98	-2	+
N#CC(C#N)=C1C=C2C=C(N3CCCCCC3)CCC2CC1 (centres undefined)	345	47	i
Clc1ccc(C2[C@H]3CN(Cc4cccnc4)[C@H](c4ccccc4)C34CC2(c2cccnc2)C4)cn1 (some centres undefined)	104	-3	+
COc1ccc2oc(C(=O)OCc3c(C)noc3C)c(C)c2c1	96	-1	i
Cc1cc(/C=C2/SC(=S)N(c3cccc(Cl)c3)C2=O)c(C)n1-c1cccnc1	336	6	+
CC(C)[C@H](NS(=O)(=O)c1ccccc1F)C(=O)OCC(=O)Nc1cccc(S(N)(=O)=O)c1	90	1	i
COc1cc(NC(=O)CNC(c2ccccc2)c2ccccc2)cc(OC)c1OC	97	11	i
Cn1c2ccccc2c2ccc3c(c21)C(=O)C=CC3=O	125	106*	i
Cc1cccc(C)c1NC(=O)C1(C)CSCC(=O)N1Cc1ccco1 (centres undefined)	.	13	i
Cc1ccc2ncc(S(=O)(=O)c3ccccc3)c(N3CCCCC3C)c2c1 (centres undefined)	99	0	+
CC1=CC(=O)C=CC1=Nc1ccc(N(C)C)cc1	97	84*	?
CC1(C)CN(c2ccccc2)N(Cc2ccc(F)cc2)C1=O	104	1	i
C#CCOc1ccccc1CNc1ccccc1	94	-1	i
CCN1CCN(c2ccc(S(=O)(=O)N3CCCCC3)cc2NC(=O)/C=C/c2ccc(F)cc2)CC1	104	22	i
CCCS(=O)(=O)NC(=O)C1(C)CCCN(C(=O)c2ccco2)C1 (centres undefined)	105	-8	i
